Source: the supplement of paper PMC6992640
± gives the standard deviation of the averaged measurements.

These compounds were tested on HCI03 (cells of an ER-positive luminal breast cancer xenograft) (assay: cell viability (% of vehicle); higher = less cytotoxic). Settings: 10 µM; 72 h.
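Note: PDX cells carrying CMV promoter-driven luciferase, viability read as total photon flux per second by IVIS imaging following D-luciferin, vehicle control 0.1% DMSO.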

SMILES | cell viability
O=c1c(-c2ccc(O)cc2)coc2cc(O)cc(O)c12 [Genistein] | 160
Nc1nc2ccc(OC(F)(F)F)cc2s1 [Riluzole] | 158
O=C(CCCCCCNC(=O)c1cnc(N(c2ccccc2)c2ccccc2)nc1)NO [Rocilinostat (ACY-1215)] | 108
CC(C=CC1=C(C)CCCC1(C)C)=CC=CC(C)=CC(=O)O [Tretinoin (Aberela)] | 143
Cc1[nH]c2ccccc2c1CCNCc1ccc(C=CC(=O)NO)cc1 [Panobinostat (LBH589)] | 130
CC(=Cc1ccccc1)C=C1SC(=S)N(CC(=O)O)C1=O [Epalrestat] | 112

These compounds were tested on HCI09 (cells of a triple-negative luminal androgen receptor type breast cancer xenograft) in the same assay as above. Settings: 10 µM; 72 h.

SMILES | cell viability
CC(=O)Oc1ccccc1C(=O)Nc1ncc([N+](=O)[O-])s1 [Nitazoxanide] | 161 ± 140
Oc1ccc(C=Cc2cc(O)cc(O)c2)cc1 [Resveratrol] | 196 ± 110
O=C(CCCCCCC(=O)Nc1ccccc1)NO [Vorinostat (SAHA, MK0683)] | 46.1 ± 37
O=C(Nc1nc2cccc(-c3ccc(CN4CCS(=O)(=O)CC4)cc3)n2n1)C1CC1 | 186 ± 51
O=C(CCCCCCNC(=O)c1cnc(N(c2ccccc2)c2ccccc2)nc1)NO [Rocilinostat (ACY-1215)] | 45.1 ± 28
CCCCc1nc2cc(C=CC(=O)NO)ccc2n1CCN(CC)CC [Pracinostat (SB939)] | 56.2 ± 49
Cc1[nH]c2ccccc2c1CCNCc1ccc(C=CC(=O)NO)cc1 [Panobinostat (LBH589)] | 68.3 ± 34

The compounds below were run on HCI11 (cells of an ER-positive luminal breast cancer xenograft) in the same assay as above. Settings: 10 µM; 72 h.

SMILES | cell viability
Cn1nnc(-c2ccc(-c3ccc(N4CC(CO)OC4=O)cc3F)cn2)n1 (stereo not drawn) [Tedizolid] | 107
O=c1c(-c2ccc(O)cc2)coc2cc(O)cc(O)c12 [Genistein] | 129
CC(=O)Oc1ccccc1C(=O)Nc1ncc([N+](=O)[O-])s1 [Nitazoxanide] | 168
CC(NCc1ccc(OCc2cccc(F)c2)cc1)C(N)=O.CS(=O)(=O)O (stereo not drawn) [Safinamide Mesylate] | 161
CC(O)=C(C#N)C(=O)Nc1ccc(C(F)(F)F)cc1 [Teriflunomide] | 162
CNC(=O)c1ccccc1Sc1ccc2c(C=Cc3ccccn3)n[nH]c2c1 | 158
COc1cccc(-c2ccc(NC(=O)C3=C(C(=O)O)CCC3)c(F)c2)c1 [Vidofludimus] | 99.5
O=C(CCCCCCC(=O)Nc1ccccc1)NO [Vorinostat (SAHA, MK0683)] | 21.7
COc1ccc(C=CC(=O)Nc2ccccc2C(=O)O)cc1OC [Tranilast] | 87.9
Nc1nc2ccc(OC(F)(F)F)cc2s1 [Riluzole] | 162
c1cn2cc(-c3ccc4cn[nH]c4c3)nc(Nc3ccc(N4CCOCC4)cc3)c2n1 | 125
CCCCc1nc2cc(C=CC(=O)NO)ccc2n1CCN(CC)CC [Pracinostat (SB939)] | 6.31
CC(C=CC1=C(C)CCCC1(C)C)=CC=CC(C)=CC(=O)O [Tretinoin (Aberela)] | 149
CC(=Cc1ccccc1)C=C1SC(=S)N(CC(=O)O)C1=O [Epalrestat] | 96.4
Cc1oncc1C(=O)Nc1ccc(C(F)(F)F)cc1 [Leflunomide] | 194
